# Experimental data from ChEMBL document CHEMBL3988442, “University of Dundee, Small-Polar-MMV Screening Library” (2021).
# Experiments:
# [1] = molecular target: T1, Aspartate--tRNA(Asp/Asn) ligase (Mycobacterium tuberculosis (strain ATCC 25618 / H37Rv)) (UniProt P9WFW3); experiment: Assay for Asp RNA synthetase-1 from Mycobacterium tuberculosis; format: functional; parameters: scale not given: direction of the effect not stated beside the values; settings: 30 µM; further: in the data most compounds retested in dose-response had high values
# T1 sequence (whole entry): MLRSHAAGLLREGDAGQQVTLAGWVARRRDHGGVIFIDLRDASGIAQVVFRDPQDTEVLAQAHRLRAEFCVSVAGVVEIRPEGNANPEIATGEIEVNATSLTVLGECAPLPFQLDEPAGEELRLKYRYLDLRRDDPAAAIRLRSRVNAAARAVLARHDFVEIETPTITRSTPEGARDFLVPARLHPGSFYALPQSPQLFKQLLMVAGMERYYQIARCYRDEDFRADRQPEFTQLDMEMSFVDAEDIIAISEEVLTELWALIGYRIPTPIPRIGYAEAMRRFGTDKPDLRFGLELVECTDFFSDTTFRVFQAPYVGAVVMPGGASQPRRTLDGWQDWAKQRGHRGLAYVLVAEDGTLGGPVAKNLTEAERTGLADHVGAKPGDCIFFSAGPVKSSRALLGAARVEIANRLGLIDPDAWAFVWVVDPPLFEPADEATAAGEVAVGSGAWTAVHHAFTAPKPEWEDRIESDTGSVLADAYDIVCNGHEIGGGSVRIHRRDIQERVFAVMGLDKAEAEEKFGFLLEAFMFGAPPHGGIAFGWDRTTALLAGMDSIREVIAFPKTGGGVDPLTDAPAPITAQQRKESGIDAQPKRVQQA
# [2] = molecular target: Shiga toxin 2 (Escherichia coli O157:H7) (UniProt P09385+P09386); experiment: E. coli 0.157:H7 Shiga Toxin SOP - stx2 screening assay; format: functional; parameters: scale not given: direction of the effect not stated beside the values; settings: 30 µM
Structure (SMILES),Percent Effect [1] [%],Percent Effect [2] [%]
O=C(CCn1cncn1)NC1(c2cccc(Br)c2)CCC1,8.08,-21.1
c1cnnc(N2CCCC2CNCc2ccsc2)c1 (stereo not given),-3.81,-8.21
Cc1cccc(CNCc2c(C(C)C)nn(C)c2N2CCOCC2)n1,7.04,12.3
CN(Cc1ccc(Cl)c(Cl)c1)C(=O)CNC(N)=O,0.719,10.2
CC(C)CC(CNC(=O)NCc1cc[nH]n1)N1CCOCC1 (stereo not given),-6.68,-30.7
O=c1n(CCSCc2ccccc2F)nc2ccccn12,0.461,20.1
CCN1CCN(C(=O)C(C)N2CCN(Cc3nccn3C)CC2)CC1 (stereo not given),0.262,-3.01
Cc1csc(N2CCN(C(=O)CCn3cncn3)CC2)n1,-4.23,-2.86
CCc1ccccc1NC(=O)N1CCn2cnc(COC)c2C1,-3.09,6.27
Cc1cc2n(n1)CC(CNC1CCN(c3ccc(F)cc3)CC1)CN2 (stereo not given),4.19,-37.2
Cc1cc(C[C@@H]2COC[C@@H]2NC(=O)CN2CCCC2)on1,4.6,-10.1
CS(=O)(=O)NCCCN1CCCC1Cc1ccccc1 (stereo not given),-3.08,-0.572
CCC1=N[C@@]2(CC[C@@H]3CN(Cc4ccc(Cl)cc4)C[C@@H]32)C(=O)N1,0.626,3.7
CN1CCN(Cc2cn3c(n2)CN(C(=O)N2CCOCC2)CC3)CC1,5.44,-16.4
CC(NC(=O)CCc1cccs1)c1nnc2n1CCC2 (stereo not given),-0.379,3.4
Cc1nc(CN2C(=O)CCC23CCN(c2ncccn2)CC3)cs1,4.19,-30.4
Cc1ncsc1CN1C[C@H](C(=O)N2CCCO2)[C@@H]2CCO[C@@H]2C1,-1.48,-4.78
CN(C)CCOCC1CN(C(=O)[C@H]2CCCO2)Cc2ccnn2C1 (stereo not given in full),0.379,-15.2
O=C(NCc1ccccc1-n1cccn1)N1CCN2CCCCC2C1 (stereo not given),-6.8,3.68
CCc1ccc(S(=O)(=O)Nc2c(C)cccc2C(=O)O)s1,0.112,25.9
Cc1nccn1C1CCCN(C(=O)c2ccc3c(c2)nnn3C)C1 (stereo not given),-1.94,16.2
CCCC1(CO)CCCN(c2ncccc2F)C1 (stereo not given),0.836,-7.35
CCCN1CC(C(=O)Nc2ccccn2)CC1=O (stereo not given),-1.33,1.5

Structure (SMILES),Percent Effect [1] [%],Percent Effect [2] [%]
CC(C)COCC(NC(=O)c1ccccn1)c1ccco1 (stereo not given),-1.2,28
O=C(Cc1ccccc1F)N1C[C@@H]2COC[C@]2(COc2cccnc2)C1,6.28,3.35
CCOCC1CN(C(=O)C2=CCCC2)Cc2cnn(CC)c21 (stereo not given),-0.107,3.46
COc1ccc(CN2C[C@@H]3OCCN(CC4CCCO4)[C@@H]3C2)cc1 (stereo not given in full),-0.535,-4.29
Cc1nc(C)n(CC2CCCN(Cc3ccc(C(N)=O)cc3)C2)n1 (stereo not given),-5.85,20.8
O=C(Cn1nc2c(cc1=O)CSCC2)NC(Cc1ccccc1)C(=O)O (stereo not given),0.581,-19.5
CCn1nc(CC(C)C)cc1C(=O)NCCn1cccc1,3.71,-3.77
CCCc1nc(CN2CCCC(Cn3cncn3)C2)no1 (stereo not given),-3.39,-26.6
CCS(=O)(=O)CC(=O)NC(c1ccccc1)C1CCCCC1 (stereo not given),3.23,7.43
CS(=O)(=O)N1CCCCCC1C1CCN(c2ncccn2)CC1 (stereo not given),-3.75,24.4
Cc1occc1C(=O)N1CCC2(CCC2NC(=O)c2ccn(C)c2)CC1 (stereo not given),-3.29,13.8
CN(Cc1cnn(C)c1)C(=O)c1ccc(=O)n(C)n1,-3.08,-8.81
COc1ccc(CN2CCC(O)CC2)c(OC)c1,-2.06,7.95
O=C(Cn1cccnc1=O)NCCc1ccc2c(c1)OCCO2,2.57,-33.8
c1csc(CN2Cc3nccn3CC(Cn3cncn3)C2)n1 (stereo not given),-2.48,-4.98
CC(CNC(=O)N1CCN(c2cnccn2)CC1)Cc1cccs1 (stereo not given),0.324,-14.3
CN(CC1CC1)c1ccc2ccc(C(=O)NCCN3CCOCC3)cn12,-0.228,-88.6
O=C1CC2(CCCNC2)C(=O)N1Cc1ccc(F)cc1 (stereo not given),3.3,-4.45
N#Cc1ccc(C(=O)NCCCNc2ccc(C(F)(F)F)cn2)cc1,-4.52,28.9
COc1ccc(COCC(O)CNC(=O)c2cnc(C)cn2)cc1 (stereo not given),0.509,-32.5
CC(CC#N)NC(=O)c1cc(Br)c2c(c1)OCCO2 (stereo not given),-8.16,-5.44
COc1cccc(C(=O)Nc2cc(CC(C)C)nn2C)c1,-7.31,12
